From PubChem BioAssay (Tox21)
Inconclusive results are not listed. Some structures have more than one record in an assay (separate samples or runs), and their calls can disagree. Calls of active or inactive are those of the source. Unless noted, calls come from the whole dose curve.

How the values were obtained:
[1] = qHTS assay to identify small molecule agonists of the sonic hedgehog signaling (Shh) pathway (AID 1259368);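 note: NIH/3T3-derived 3T3Gli1-Luc cells carrying a stable Gli1-driven firefly luciferase reporter; series mostly up to about 92 µM; nearly all actives have a fitted effect of over 15% in size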
How it was run: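 3T3Gli1-Luc (NIH/3T3 clone, stable Gli1-Luc); 4 hr pre-incubation, then cpd in DMSO 24 hr, 37 C/5% CO2; luciferase reagent 30 min RT; luminescence.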

[2] = qHTS assay to identify small molecule antagonists of the sonic hedgehog signaling (Shh) pathway (AID 1259369); note: nearly all actives have a fitted effect of over 45% in size; note: potency is the fitted concentration of half-maximal effect
How it was run: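 3T3Gli1-Luc, conditioned-medium-stimulated, 24hr cpd, 37C/5% CO2; Gli1-driven firefly Luc luminescence after 30min RT with luciferase reagent. Cells plated 4hr before cpd.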

[3] = molecular target: Estrogen receptor beta (Homo sapiens) (UniProt Q92731); assay: qHTS assay to identify small molecule agonists of the estrogen receptor beta (ER-beta) signaling pathway (AID 1259377; active = well fitted activation curve with a large enough effect in the signal ratio in the repeat runs, not every such curve was filed as active; the % refers to the signal ratio)
How it was run: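 ER-beta-UAS-bla HEK293T cells in medium with 2% charcoal-stripped FBS were exposed to compounds for 16 h at 37C. Beta-lactamase reporter activity was read as fluorescence after 2 h with LiveBLAzer B/G FRET substrate at room temperature.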

[4] = molecular target: Estrogen receptor beta (Homo sapiens) (UniProt Q92731); assay: qHTS assay to identify small molecule antagonists of the estrogen receptor beta (ER-beta) signaling pathway (AID 1259378; active = well fitted inhibition curve with a large enough effect in the signal ratio in the repeat runs, not every such curve was filed as active; the % refers to the signal ratio)
How it was run: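 Antagonist mode: compounds added to beta-lactamase reporter HEK293T ER-beta-UAS cells stimulated with E2 (1nM final), 16 hr at 37C. LiveBLAzer B/G FRET substrate, 2 hours room temperature, fluorescence read-out.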

[5] = qHTS assay to identify small molecule agonists of the androgen receptor (AR) signaling pathway in the presence of an antagonist - cell viability counter screen (AID 1259379; active = well fitted curve in the direction sought with a large enough effect in the repeat runs; an effect the other way counts as inactive or inconclusive;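 note: MDA-kb2 human breast cancer cells carrying an MMTV luciferase reporter; series mostly up to about 92 µM; nearly all actives have a fitted effect of over 25% in size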)
How it was run: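 Cells: MDA-kb2 (MMTV-luc, AR and GR elements), 3,000/well, 5 hr settle. Added: nilutamide 3.0uM final, then compounds (15 conc.). Incubation: 16 hr, 37C, no CO2. Read-out: CellTiter-Fluor, 1 hr, fluorescence.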

[6] = qHTS assay to identify small molecule agonists of the estrogen receptor beta (ER-beta) signaling pathway - cell viability counter screen (AID 1259380; active = well fitted curve in the direction sought with a large enough effect in the repeat runs; an effect the other way counts as inactive or inconclusive; note: nearly all actives have a fitted effect of over 30% in size)
How it was run: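 HEK293T ER-beta-UAS-bla; 2% CS-FBS; 6 hr pre-plate, 16 hr cpd at 37C/5% CO2; LiveBLAzer read first, then CellTiter-Glo 30 min RT, luminescence.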

[7] = qHTS assay to identify small molecule antagonists of the estrogen receptor beta (ER-beta) signaling pathway - cell viability counter screen (AID 1259382; active = well fitted curve in the direction sought with a large enough effect in the repeat runs; an effect the other way counts as inactive or inconclusive;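 note: HEK293T cells carrying ER-beta-UAS-bla reporter stimulated with estradiol; series mostly up to about 92 µM; nearly all actives have a fitted effect of over 55% in size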)
How it was run: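 Cells: ER-beta-UAS-bla HEK293T, 2,000/well, 2% CS-FBS, 6 hr settle. Cpd + E2 (1nM final), 16 hr, 37C/5% CO2. Bla FRET substrate 2 hr RT, then CellTiter-Glo 30 min RT, luminescence.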

[8] = molecular target: Estrogen receptor (Homo sapiens) (UniProt P03372); assay: qHTS assay to identify small molecule agonists of the estrogen receptor alpha (ER-alpha) signaling pathway in the presence of an antagonist (AID 1259383); note: top concentration of the series differs between compounds; nearly all actives have a fitted effect of over 15% in size
How it was run: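 VM7Luc4E2, endog. ER-alpha + 4×ERE-luc; charcoal-stripped FBS, phenol red-free, 5 d; 24hr plating; +10.0nM ICI-182,780 (final); cpds 15 conc, 22hr, 37C/5% CO2; ONE-Glo luminescence.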

[9] = qHTS assay to identify small molecule agonists or antagonists of the thyroid stimulating hormone receptor (TSHR) signaling pathway - wild type cell line counter screen (AID 1259384)
How it was run: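 Counter screen in untransfected Hek293: compounds (15-point titration, triplicate) plus phosphodiesterase inhibitor Ro20-1724 added after 18 h plating; 30 min RT. Intracellular cAMP via competitive d2/cryptate immunoassay, 1 h incubation.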

[10] = molecular target: Androgen receptor (Homo sapiens) (UniProt P10275); assay: qHTS assay to identify small molecule agonists of the androgen receptor (AR) signaling pathway in the presence of an antagonist (AID 1259381); note: nearly all actives have a fitted effect of over 15% in size; note: potency is the fitted concentration of half-maximal effect
How it was run: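 MDA-kb2 cells, 3,000/well, rested 5hr at 37C/0% CO2 → nilutamide 3.0uM final or buffer → compounds, 15 conc. → 16hr at 37C → ONE-Glo, 30min RT → luminescence.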
% is set by controls: 0 for no effect and ±100 for the full control effect.

Estrogen receptor (Homo sapiens), sequence (P03372 whole entry, looked up): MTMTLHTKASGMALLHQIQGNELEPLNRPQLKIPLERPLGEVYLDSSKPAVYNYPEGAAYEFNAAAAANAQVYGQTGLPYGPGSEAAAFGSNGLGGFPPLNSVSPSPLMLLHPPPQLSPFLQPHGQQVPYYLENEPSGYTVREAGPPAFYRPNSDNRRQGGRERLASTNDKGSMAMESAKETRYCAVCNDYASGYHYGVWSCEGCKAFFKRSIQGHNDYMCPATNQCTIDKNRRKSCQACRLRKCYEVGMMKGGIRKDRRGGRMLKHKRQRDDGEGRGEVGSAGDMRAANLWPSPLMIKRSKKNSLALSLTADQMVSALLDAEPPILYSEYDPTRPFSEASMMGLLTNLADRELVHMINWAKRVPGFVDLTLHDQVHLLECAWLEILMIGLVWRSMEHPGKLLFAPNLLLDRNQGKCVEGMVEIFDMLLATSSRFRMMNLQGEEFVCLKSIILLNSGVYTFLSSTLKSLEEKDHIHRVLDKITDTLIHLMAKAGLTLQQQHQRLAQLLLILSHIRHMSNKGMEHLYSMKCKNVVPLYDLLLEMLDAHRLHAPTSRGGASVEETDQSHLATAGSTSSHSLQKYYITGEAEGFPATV
Androgen receptor (Homo sapiens), sequence (P10275 whole entry, looked up): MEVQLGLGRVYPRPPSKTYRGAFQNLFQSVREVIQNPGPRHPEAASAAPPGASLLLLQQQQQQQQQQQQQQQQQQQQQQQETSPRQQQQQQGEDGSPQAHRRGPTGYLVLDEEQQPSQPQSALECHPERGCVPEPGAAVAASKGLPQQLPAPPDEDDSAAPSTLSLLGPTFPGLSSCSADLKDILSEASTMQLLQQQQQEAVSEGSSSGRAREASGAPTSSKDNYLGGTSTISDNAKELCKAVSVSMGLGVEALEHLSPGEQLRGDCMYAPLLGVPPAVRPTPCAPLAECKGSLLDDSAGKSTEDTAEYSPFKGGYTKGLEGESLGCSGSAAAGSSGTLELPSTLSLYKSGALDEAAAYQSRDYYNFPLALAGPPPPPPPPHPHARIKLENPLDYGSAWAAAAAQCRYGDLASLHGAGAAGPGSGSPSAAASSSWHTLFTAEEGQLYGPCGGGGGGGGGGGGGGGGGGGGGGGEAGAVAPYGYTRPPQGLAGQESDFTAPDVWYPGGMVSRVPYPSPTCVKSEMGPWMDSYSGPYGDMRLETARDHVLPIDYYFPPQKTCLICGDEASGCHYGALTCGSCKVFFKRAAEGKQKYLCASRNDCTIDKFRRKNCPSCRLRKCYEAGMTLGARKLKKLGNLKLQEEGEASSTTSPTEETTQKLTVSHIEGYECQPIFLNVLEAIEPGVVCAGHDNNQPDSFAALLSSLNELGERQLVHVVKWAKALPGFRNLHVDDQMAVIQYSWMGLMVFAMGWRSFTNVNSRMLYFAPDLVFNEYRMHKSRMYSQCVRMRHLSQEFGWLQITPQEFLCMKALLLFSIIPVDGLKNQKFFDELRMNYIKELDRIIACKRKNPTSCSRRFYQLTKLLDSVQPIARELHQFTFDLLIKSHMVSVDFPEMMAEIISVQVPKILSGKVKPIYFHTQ
Estrogen receptor beta (Homo sapiens), sequence (Q92731 whole entry, looked up): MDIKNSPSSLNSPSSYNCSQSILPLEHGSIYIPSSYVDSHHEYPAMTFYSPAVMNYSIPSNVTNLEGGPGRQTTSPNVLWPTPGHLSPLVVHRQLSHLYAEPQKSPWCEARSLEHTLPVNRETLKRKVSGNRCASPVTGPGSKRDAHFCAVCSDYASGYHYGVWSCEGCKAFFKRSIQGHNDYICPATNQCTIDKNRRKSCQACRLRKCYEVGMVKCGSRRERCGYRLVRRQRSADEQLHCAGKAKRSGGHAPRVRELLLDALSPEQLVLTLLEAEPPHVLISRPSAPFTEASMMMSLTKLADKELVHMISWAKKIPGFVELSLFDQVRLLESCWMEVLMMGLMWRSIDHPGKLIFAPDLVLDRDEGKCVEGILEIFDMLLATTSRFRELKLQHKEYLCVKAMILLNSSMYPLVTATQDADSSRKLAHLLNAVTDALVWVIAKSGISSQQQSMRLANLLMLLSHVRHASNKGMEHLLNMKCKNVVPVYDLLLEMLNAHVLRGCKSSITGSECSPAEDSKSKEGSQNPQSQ

CCCN1CCC[C@@H]2Cc3[nH]ncc3C[C@H]21
inactive: outcome [1] | Potency [2] | Potency [3] | outcome [4] | Potency [5] | Potency [6] | Potency [7] | Potency [8] | outcome [9]

CCC(C)C(C)(COC(N)=O)COC(N)=O (stereo not drawn)
inactive: outcome [1] | Potency [2] | Potency [3] | outcome [4] | Potency [5] | Potency [6] | Potency [7] | Potency [8] | outcome [9]

CCOC(=O)CCl
inactive: outcome [1] | Potency [2] | Potency [3] | outcome [4] | Potency [5] | Potency [6] | Potency [7] | Potency [8] | outcome [9]

O=C1CC(=O)NC(=O)N1
inactive: outcome [1] | Potency [2] | Potency [3] | outcome [4] | Potency [5] | Potency [6] | Potency [7] | Potency [8] | outcome [9]

CN=CNc1ccc(C)cc1C
inactive: outcome [1] | Potency [2] | Potency [3] | outcome [4] | Potency [5] | Potency [6] | Potency [7] | Potency [8] | outcome [9]

O=C(Cl)C(Cl)(Cl)Cl
inactive: outcome [1] | Potency [2] | Potency [3] | outcome [4] | Potency [5] | Potency [6] | Potency [7] | Potency [8] | outcome [9]

CCC(C(N)=O)N1CCCC1=O (stereo not drawn)
inactive: outcome [1] | Potency [2] | Potency [3] | outcome [4] | Potency [5] | Potency [6] | Potency [7] | Potency [8] | outcome [9]

CC(Cc1ccccc1)NCCn1cnc2c1c(=O)n(C)c(=O)n2C (stereo not drawn)
inactive: outcome [1] | Potency [2] | Potency [3] | outcome [4] | Potency [5] | Potency [6] | Potency [7] | Potency [8] | outcome [9]

Clc1nc(Cl)nc(Nc2ccccc2Cl)n1
inactive: outcome [1] | Potency [2] | Potency [3] | outcome [4] | Potency [5] | Potency [6] | Potency [7] | Potency [8] | outcome [9]

ClC(Cl)(Cl)Cl
inactive: outcome [1] | Potency [2] | Potency [3] | outcome [4] | Potency [5] | Potency [6] | Potency [7] | Potency [8] | outcome [9]

CS(=O)(=O)Cl
inactive: outcome [1] | Potency [2] | Potency [3] | outcome [4] | Potency [5] | Potency [6] | Potency [7] | Potency [8] | outcome [9]

Cn1c(CCCC(=O)O)nc2cc(N(CCCl)CCCl)ccc21
inactive: outcome [1] | Potency [2] | Potency [3] | outcome [4] | Potency [5] | Potency [6] | Potency [7] | Potency [8] | outcome [9]

Cc1ccc2c(c1)C1CN(C)CCC1N2 (stereo not drawn)
inactive: activity change [1] 0.824% [at 18.9 µM] | activity change, negative = inhibition [2] 7.51% [at 19 µM] | activation [3] -2.72% [at 19 µM] | activity, negative = inhibition [4] 2.34% [at 19 µM] | activity change, negative = cytotoxicity [5] 0.715% [at 19 µM] | activity change, negative = cytotoxicity [6] -1.6% [at 19 µM] | activity change, negative = cytotoxicity [7] 0.836% [at 19 µM] | activation [8] 0.841% [at 19 µM] | cAMP activity change [9] -0.0429% [at 18.9 µM]

CC(C)[N+](C)(CCC(C(N)=O)(c1ccccc1)c1ccccc1)C(C)C
inactive: outcome [1] | Potency [2] | Potency [3] | outcome [4] | Potency [5] | Potency [6] | Potency [7] | Potency [8] | outcome [9]

[P]#[In]
inactive: outcome [1] | Potency [2] | Potency [3] | outcome [4] | Potency [5] | Potency [6] | Potency [7] | outcome [9]

O=C(O)C(Cl)Br (stereo not drawn)
inactive: outcome [1] | Potency [2] | Potency [3] | outcome [4] | Potency [5] | Potency [7] | outcome [9]

O=C(O)CBr
inactive: outcome [1] | Potency [2] | Potency [3] | Potency [5] | Potency [6] | Potency [7] | outcome [9]

CCOC(=O)NC(C)(C)Cc1ccc(Cl)cc1
inactive: outcome [1] | Potency [2] | Potency [5] | Potency [6] | Potency [10] | Potency [7] | Potency [8] | outcome [9]

O=C(Cl)/C=C/C(=O)Cl
inactive: outcome [1] | Potency [2] | Potency [3] | Potency [5] | Potency [6] | Potency [10] | Potency [7] | Potency [8]

COc1cccc([C@@]2(O)CCCC[C@@H]2CN(C)C)c1
inactive: outcome [1] | Potency [2] | Potency [5] | Potency [6] | Potency [10] | Potency [7] | Potency [8] | outcome [9]

CC(C)c1ccc(O)cc1
inactive: outcome [1] | Potency [2] | Potency [3] | outcome [4] | Potency [5] | Potency [6] | Potency [7] | outcome [9]

CCOC(=O)CC(SP(=S)(OC)OC)C(=O)OCC (stereo not drawn)
27.3 µM (active) and inactive: Potency [10]
inactive: outcome [1] | Potency [2] | Potency [5] | Potency [6] | Potency [7] | Potency [8] | outcome [9]

CN(C)CCN(C)C
inactive: outcome [1] | Potency [2] | outcome [4] | Potency [5] | Potency [6] | Potency [7] | Potency [8] | outcome [9]

CC(C)NCC(O)c1ccc([N+](=O)[O-])cc1 (stereo not drawn)
inactive: outcome [1] | Potency [2] | Potency [3] | Potency [5] | Potency [6] | Potency [7] | outcome [9]

BrCc1ccc(Br)cc1
inactive: outcome [1] | Potency [2] | Potency [5] | Potency [6] | Potency [10] | Potency [7] | Potency [8] | outcome [9]

Oc1ccc2c3c1O[C@H]1[C@@H](O)C=C[C@H]4[C@@H](C2)NCC[C@@]341
inactive: outcome [1] | Potency [3] | Potency [5] | Potency [6] | Potency [7] | outcome [9]
active: Potency [2] 1990 nM

CCOC(=O)N(C)N=O
inactive: outcome [1] | Potency [2] | Potency [3] | outcome [4] | Potency [5] | Potency [6] | Potency [7] | outcome [9]

CC(C)(C)C(=O)C(Cl)Cl
inactive: outcome [1] | Potency [2] | Potency [3] | outcome [4] | Potency [5] | Potency [6] | Potency [7] | outcome [9]

Cc1ccc(S(=O)(=O)N[C@@H](CCCCN)C(=O)CCl)cc1
inactive: outcome [1] | Potency [2] | Potency [3] | Potency [5] | Potency [6] | Potency [10] | Potency [7] | Potency [8] | outcome [9]
